Experimental findings from paper PMC5540273 (PLoS ONE, 2017) are described below.

The test system of experiment [1] is T1, NIM1.
T1 construct: gene MGC42105
To be noted: concentration: 1 μM, replicates: in singlicate; n = 1.

The subject of experiment [2] is NLK. The settings on record: concentration: 1 μM, replicates: in singlicate; n = 1.
Experiment [3] relates to T2, OSR1.
T2 construct: gene OXSR1
To be noted: concentration: 1 μM, replicates: in singlicate; n = 1.

Experiment [4] has as its system PAK1. The settings on record: concentration: 1 μM, replicates: in singlicate; n = 1.
The subject of experiment [5] is PAK2. The settings on record: concentration: 1 μM, replicates: in singlicate; n = 1.
Experiment [6] concerns PAK3. To be noted: concentration: 1 μM, replicates: in singlicate; n = 1.
Experiment [7] relates to PAK4. To be noted: n = 1.
In experiment [8] the test system is PAK6. To be noted: n = 1.
The test system of experiment [9] is PAK7. To be noted: concentration: 1 μM, replicates: in singlicate; n = 1.
Experiment [10] relates to T3, PCTK1.
T3 construct: gene CDK16
To be noted: concentration: 1 μM, replicates: in singlicate; n = 1.

For experiment [11], the system named is T4, PCTK2.
T4 construct: gene CDK17
To be noted: concentration: 1 μM, replicates: in singlicate; n = 1.

The test system of experiment [12] is T5, PCTK3.
T5 construct: gene CDK18
To be noted: concentration: 1 μM, replicates: in singlicate; n = 1.

The test system of experiment [13] is PDGFRA. To be noted: concentration: 1 μM, replicates: in singlicate; n = 1.
The test system of experiment [14] is PDGFRB. The settings on record: concentration: 1 μM, replicates: in singlicate; n = 1.
Experiment [15] deals with PDPK1. The settings on record: concentration: 1 μM, replicates: in singlicate; n = 1.
Experiment [16] deals with PFTAIRE2. To be noted: concentration: 1 μM, replicates: in singlicate; n = 1.
Experiment [17] concerns T6, PFTK1.
T6 construct: gene CDK14
The settings on record: concentration: 1 μM, replicates: in singlicate; n = 1.

In experiment [18] the test system is PHKG1. To be noted: concentration: 1 μM, replicates: in singlicate; n = 1.
Experiment [19] relates to PHKG2. To be noted: concentration: 1 μM, replicates: in singlicate; n = 1.
Experiment [20] deals with PIK3C2B. The settings on record: concentration: 1 μM, replicates: in singlicate; n = 1.
[21] abbreviates: concentration: 1 μM, replicates: in singlicate.

Structures are written as SMILES. Where two headings read alike, the source gives them in different places.
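Note: KINOMEscan kinase panel screen.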

In the case of `Oc1cc(Nc2ccnc3cc(I)ccc23)ccc1F` [GW552771], the “%Inh” value in experiment [1] was 17%; in experiment [2], 58%; in experiment [3], 8%; in experiment [4], 0%; in [5], 0%; in experiment [6], 17%. Besides, the “%Inh” value in experiment [7] (setting [21]) is 0%; in experiment [8] (setting [21]) it was 0%; in experiment [9], 0%; in experiment [10], 3%; in experiment [11] it was 0%; in experiment [12] it was 15%. Also, the “%Inh” value was 19% in experiment [13]; 49% in [14]; 0% in [15]; 0% in experiment [16]; 0% in [17]; 0% in experiment [18]. Moreover, the “%Inh” value in experiment [19] and in [20] was 0% throughout.

As for `CCc1ccc(-c2ccc3c(c2)-c2c(cnn2C)S(=O)(=O)N3C)cc1`, the “%Inh” value in [1] was found to be 0%; in experiment [2] it was 11%; in experiment [3] it was 0%; in experiment [4], 0%; in experiment [5] it was 2%; in experiment [6], 0%. Besides, the “%Inh” value came to 1% in [7] (setting [21]); 9% in [8] (setting [21]); 0% in [9]; 0% in experiment [10]; 10% in experiment [11]; 0% in [12]. Also, the “%Inh” value in experiment [13] is reported as 0%; in [14] it was 6%; in experiment [15], 4%; in experiment [16] it was 0%; in experiment [17], 0%; in experiment [18], 5%. Besides, the “%Inh” value in [19] is 0%; in experiment [20], 8%.

With `Cc1ccc(C)c(NC(=O)NC2CCN(c3ccnc(Nc4ccc(F)cc4)n3)C2)c1` (centres unmarked) [GSK1379720], the “%Inh” value stood at 43% in [1]; 4% in [2]; 0% in [3]; 4% in experiment [4]; 2% in [5]; 14% in experiment [6]. The “%Inh” value worked out at 0% in experiment [7] (setting [21]); 0% in experiment [8] (setting [21]); 0% in experiment [9]; 0% in [10]; 0% in [11]; 10% in experiment [12]. The “%Inh” value is 0% in experiment [13]; 4% in experiment [14]; 0% in [15]; 4% in experiment [16]; 0% in [17]; 0% in experiment [18]. Further, the “%Inh” value in experiment [19] and in experiment [20] was 0% throughout.

In the case of `COc1cccc(NC(=O)NC2CCN(c3ccnc(Nc4cc(OC)c(OC)c(OC)c4)n3)C2)c1` (centres unmarked) [GSK1379763], the “%Inh” value is 15% in [1]; 63% in experiment [2]; 0% in experiment [3]; 0% in [4]; 0% in [5]; 0% in [6]. In addition, the “%Inh” value in experiment [7] (setting [21]) stood at 0%; in [8] (setting [21]), 16%; in experiment [9], 0%; in experiment [10], 6%; in experiment [11] it was 25%; in experiment [12] it was 21%. For the same molecule, the “%Inh” value was 28% in experiment [13]; 83% in [14]; 0% in experiment [15]; 9% in experiment [16]; 5% in [17]; 0% in experiment [18]. In addition, the “%Inh” value in [19] and in experiment [20] was 0% each time.

In the case of `Cc1occc1-c1ncc(OC[C@@H](N)Cc2c[nH]c3ccccc23)cc1-c1ccc2[nH]nc(C)c2c1.O=C(O)C(F)(F)F` [GSK682037], the “%Inh” value was 33% in [1]; 39% in [2]; 8% in experiment [3]; 97.5% in [4]; 68% in [5]; 32% in experiment [6]. Besides, the “%Inh” value in experiment [7] (setting [21]) is 2%; in experiment [8] (setting [21]) it was 15%; in experiment [9] it was 36%; in experiment [10] it was 0%; in experiment [11], 0%; in experiment [12] it was 0%. The “%Inh” value is 0% in experiment [13]; 81% in experiment [14]; 0% in experiment [15]; 16% in experiment [16]; 14% in experiment [17]; 0% in [18]. Further, the “%Inh” value in [19] and in experiment [20] was 0% in each case.

For the molecule `Nc1ncc(-c2cccnc2)c2scc(-c3ccc4c(c3)CCN4C(=O)Cc3ccccc3)c12` [GSK683281], the “%Inh” value in experiment [1] came to 11%; in experiment [2], 47%; in experiment [3] it was 19%; in experiment [4], 18%; in experiment [5], 19%; in [6] it was 62%. Also, the “%Inh” value in experiment [7] (setting [21]) worked out at 18%; in experiment [8] (setting [21]), 0%; in experiment [9], 7%; in experiment [10] it was 1%; in experiment [11], 8%; in experiment [12], 18%. Moreover, the “%Inh” value in experiment [13] amounted to 53%; in experiment [14], 94.3%; in experiment [15], 21%; in [16], 33%; in experiment [17], 20%; in experiment [18] it was 18%. Further, the “%Inh” value in experiment [19] and in [20] was 0% each time.

As to `COc1cccc(C2=C(Nc3ccc(Cl)c(C(=O)O)c3)C(=O)NC2=O)c1` [SB-390769], the “%Inh” value turned out to be 100% in experiment [1]; 22% in experiment [2]; 100% in [3]; 30% in [4]; 28% in experiment [5]; 0% in experiment [6]. The “%Inh” value in [7] (setting [21]) turned out to be 0%; in experiment [8] (setting [21]) it was 6%; in experiment [9] it was 1%; in [10], 0%; in experiment [11] it was 0%; in experiment [12], 29%. In addition, the “%Inh” value in experiment [13] is reported as 0%; in experiment [14], 5%; in experiment [15], 0%; in [16], 0%; in experiment [17] it was 26%; in [18], 0%. Moreover, the “%Inh” value in experiment [19] and in experiment [20] was 0% throughout.

For the molecule `O=C(O)C(F)(F)F.O=C(O)C(F)(F)F.O=c1[nH]ccc2nc(N[C@@H]3CCCNC3)nc(Nc3ccc(S(=O)(=O)N4CCOCC4)cc3)c12` [GSK2177277], the “%Inh” value in experiment [1] was found to be 95.7%; in [2], 0%; in experiment [3], 92.1%; in experiment [4] it was 99.9%; in experiment [5], 99.3%; in [6] it was 100%. The “%Inh” value worked out at 99.6% in experiment [7] (setting [21]); 97.9% in experiment [8] (setting [21]); 99.9% in experiment [9]; 99.9% in [10]; 98.3% in experiment [11]; 96.2% in [12]. For the same molecule, the “%Inh” value in experiment [13] is recorded as 97.5%; in [14], 100%; in experiment [15], 100%; in experiment [16], 61%; in [17] it was 65%; in [18], 97.7%. Besides, the “%Inh” value in experiment [19] came to 94.7%; in experiment [20], 51%.

Regarding `CCn1c(-c2nonc2N)nc2c(C#CC(C)(C)O)ncc(OCCCCN)c21.O=C(O)C(F)(F)F.O=C(O)C(F)(F)F` [GSK507274], the “%Inh” value in [1] was found to be 29%; in experiment [2], 0%; in [3], 40%; in experiment [4] it was 81%; in [5], 88%; in experiment [6] it was 49%. In addition, the “%Inh” value in [7] (1 µM) is 98.1%; in experiment [8] (1 µM), 89%; in [9], 99%; in experiment [10], 8%; in experiment [11] it was 0%; in [12], 0%. Further, the “%Inh” value in experiment [13] is 0%; in experiment [14], 25%; in [15], 0%; in experiment [16], 6%; in experiment [17], 32%; in experiment [18] it was 5%. For the same molecule, the “%Inh” value in experiment [19] and in [20] was 0% throughout.

For the molecule `Cc1ccc(S(=O)(=O)Nc2ccc(Nc3nccc(Nc4cccc5[nH]ncc45)n3)cc2)cc1` [GSK581271], the “%Inh” value in experiment [1] amounted to 26%; in [2], 56%; in [3], 13%; in [4], 14%; in [5], 12%; in experiment [6] it was 35%. Moreover, the “%Inh” value in [7] (setting [21]) turned out to be 0%; in experiment [8] (setting [21]), 18%; in [9] it was 0%; in experiment [10] it was 2%; in experiment [11], 0%; in experiment [12], 12%. Further, the “%Inh” value was determined as 0% in [13]; 73% in experiment [14]; 0% in experiment [15]; 12% in [16]; 10% in [17]; 0% in [18]. For the same molecule, the “%Inh” value in experiment [19] and in experiment [20] was 0% in each case.
